# Measured values from PubChem BioAssay (EPA / NIEHS).
# “And” between values parts separate entries of the source, which are not always exact repeats. Equal values may be shown once. Inconclusive results are not listed. The source made the active and inactive calls. Rule for the calls, unless noted: active = hit-call score of the fitted dose curve at least 0.9, where 1 is the maximum; inactive = score below 0.9.
# Tests used:
# [1] = CCTE_Mundy_HCI_iCellGluta_NOG_NeuriteLength: CCTE's Neurite Outgrowth Assay in iCellGluta cells for Neurite Length, Mundy Lab (AID 2284318; active = hit-call score of the fitted dose curve at least 0.9, where 1 is the maximum)
# How it was run: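 Automated high-content imaging of betaIII-tubulin (Alexa Fluor-488) and Hoechst-stained cells gave neurite length, normalized to the DMSO baseline.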
# [2] = IUF_NPC1_cytotoxicity_72hr: Cytotoxicity Assessment at 72 hours in the Leibniz Research Institute for Environmental Medicine (IUF) Neural Progenitor Cell Proliferation Assay (NPC1) (AID 2284332; active = hit-call score of the fitted dose curve at least 0.9, where 1 is the maximum;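 note: rising LDH signal means more cytotoxicity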)
# How it was run: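 hNPC spheres (fetal brain, gestational week 16-19) grown under proliferative EGF/FGF conditions, pH 7.2-7.6, were treated continuously for 72 h. Cytotoxicity came from LDH-coupled resazurin fluorescence in each well's supernatant.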
# IYD (gene 389434) = experiment: CCTE_GLTED_hIYD: CCTE's human Iodotyrosine Deiodinase (xIYD) Inhibition Assay, Great Lakes Toxicology and Ecology Division (GLTED) Lab (AID 2284317; active = hit-call score of the fitted dose curve at least 0.9, where 1 is the maximum;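 note: cell-free human IYD enzyme made in baculovirus insect cells; iodide freed from monoiodotyrosine measured by cerium arsenite color change at 420 nm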)
# How it was run: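 First, recombinant human IYD (baculovirus-insect cells), MIT and chemical incubated 3 h. Next, iodide isolated on Dowex. Finally, Sandell-Kolthoff rate read at 420 nm, with platewise normalization to MNT and solvent controls.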
# [3] = CCTE_Deisenroth_5AR_NBTE_donor: CCTE's 5alpha-reductase NanoBRET Target Engagement Assay […], Deisenroth Lab (AID 2284319); conditions: actives raise or lower the signal
# How it was run: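 SRD5A2-NanoLuc, HEK293T, 20 h expression. Chemical 10 nM - 29.9 uM, 8 conc, duplicate; 3 h preincubation + 2 h testosterone tracer. Nano-Glo substrate plus extracellular NanoLuc inhibitor; donor lum 460 nm. DMSO baseline, bidirectional fit.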
# [4] = CCTE_Deisenroth_5AR_NBTE_acceptor: CCTE's 5alpha-reductase NanoBRET Target Engagement Assay - Autofluorescence Screen, Deisenroth Lab (AID 2284321); conditions: actives raise or lower the signal;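 note: compound fluorescence in the acceptor channel under 460 nm excitation flags autofluorescence artifacts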
# How it was run: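 Using three independent plate-reader runs, nominal 100 uM chemicals were checked for intrinsic fluorescence (ex 460 nm). DMSO defined the baseline for bidirectional fitting.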
# SRD5A2 (gene 6716) = experiment: CCTE_Deisenroth_5AR_NBTE_ratio: CCTE's 5alpha-reductase NanoBRET Target Engagement Assay - Ratio, Deisenroth Lab (AID 2284322); conditions: actives raise or lower the signal
# How it was run: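 Reverse-transfect HEK293T with pNLF1-C-SRD5A2, express 20 h. Pre-incubate cells with chemical 3 h (8-point series, 10 nM - 29.9 uM, duplicate). Add testosterone tracer, 2 h more. Add substrate/inhibitor, read donor and acceptor emission.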
# [5] = TAMU_PeakParms_SingleDonor1434_Asystole: Texas A&M University (TAMU) 1.5-hr Human Induced Pluripotent Stem Cell (iPSC)-derived Cardiomyocytes Calcium (Ca+2) Flux Assay for Cardiotoxicity: Asystole (quiescence of beating) (AID 2284328; active = hit-call score of the fitted dose curve at least 0.9, where 1 is the maximum)
# Procedure: TAMU_PeakParms is a cell-based, multiplexed-readout assay that uses iPSC-derived cardiomyocytes with measurements taken at 1.5 hours after chemical dosing in a microplate: 384-well plate.TAMU_PeakParms_SingleDonor1434_Chronotopy is a phenotype derived from the peak.freq.avg parameter and uses an EC95 as its POD (95% decrease in beat rate, compared to controls). Peak.Freq.Avg measures the average peak frequency, in beats per second, using Fluorescence intensity as a functional reporter from Calcium (Ca+2) flux assay technology. There is no preprocessing performed on the data used to model this phenotype.Data from the assay component TAMU_PeakParms_SingleDonor1434_Asystole was analyzed into 1 assay endpoint. This assay endpoint, TAMU_PeakParms_SingleDonor1434_Asystole, was analyzed in the positive analysis fitting direction relative to DMSO as the negative control and baseline of activity. Using a type of functional reporter, loss-of-signal activity can be used to understand changes in the cardiac function. To generalize the intended target to other relatable targets, this assay endpoint is annotated to the cardiomyocyte function intended target family, where the subfamily is cessation of beating.
# Each test compound from the chemical master plates was transferred into new tissue culture-treated 384-well microplates using acoustic dispensing (Labcyte Echo 550, Beckman Coulter, Indianapolis, IN) in amounts that would result in 5x concentrations (1, 5, 50, 500 uM) in the working plate in a final volume of 50 uL. Chemicals were randomly divided into 16 separate 384-well plates for screening such that the outer-most wells were left empty (308 wells were used on each plate). Fifteen of the plates contained unique test chemicals (n = 65 chemicals, 4 concentrations, one replicate each), positive controls (n = 10 chemicals, one concentration, 3 replicates each), vehicle (0.5% DMSO, n = 12), and media-only (n = 6) wells. […]
# TTR (gene 7276) = experiment: CCTE_GLTED_hTTR_0.5uM: CCTE's human Transthyretin (hTTR) Inhibition Assay, with 0.5uM TTR, Great Lakes Toxicology and Ecology Division (GLTED) Lab (AID 2284320)
# How it was run: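 Cell-free displacement assay in which human TTR at 0.5 uM was incubated with test chemical for 2 h. Displacement of the ANSA probe was read by fluorescence at 380 nm excitation/475 nm emission. Loss of signal was fitted in the positive direction versus DMSO.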
# [6] = system: Brachyury (BRA) Protein Expression, Deisenroth Lab, TBXT (gene 6862); experiment: CCTE_Deisenroth_DEVTOX-GLR_legacy_Bra: (Legacy) CCTE's DevTox GLR-Endo Assay Evaluation of Brachyury (BRA) Protein Expression, Deisenroth Lab (AID 2284329)
# Procedure: CCTE_Deisenroth_DEVTOX-GLR_legacy assay is a cell-based, multiplex-readout assay that uses RUES2-GLR, a human pluripotent cell line, with measurements taken at 48 hours after chemical dosing in a 384-well microplateCCTE_Deisenroth_DEVTOX-GLR_legacy_Bra is one of 4 assay components calculated from the CCTE_Deisenroth_DEVTOX-GLR_legacy assay that measures an increase in the percentage of cells in an […] state. It is designed to make measurements of inducible reporter a form of fluorescent protein induction as detected with optical fluorescence microscopy. Percentage Bra+ cells are determined by calculating the number of Bra+ cells divided by cell count. A cell is Bra+ if the cell Bra mean intensity is 5x BMAD above the pluripotent control median cell Bra mean. The assay endpoint was analyzed with bidirectional fitting with the 0.2% DMSO control median percent Bra in the DEVTOX-GLR assay subtracted.Data from the assay component CCTE_Deisenroth_DEVTOX-GLR_legacy_Bra was analyzed into 1 assay endpoint. This assay endpoint, CCTE_Deisenroth_DEVTOX-GLR_legacy_Bra, was analyzed in the positive analysis fitting direction relative to DMSO as the negative control and baseline activity. […] Furthermore, this assay endpoint can be referred to as a secondary readout, because this assay has produced multiple assay endpoints where this one serves as a measure of mesoderm differentiation. […]
# [7] = CCTE_Deisenroth_DEVTOX-GLR_legacy_CellCount: (Legacy) Viability Assessment in CCTE's DevTox GLR-Endo Assay, Deisenroth Lab (AID 2284331); conditions: actives raise or lower the signal
# Procedure: CCTE_Deisenroth_DEVTOX-GLR_legacy assay is a cell-based, multiplex-readout assay that uses RUES2-GLR, a human pluripotent cell line, with measurements taken at 48 hours after chemical dosing in a 384-well microplateCCTE_Deisenroth_DEVTOX-GLR_legacy_CellCount is one of 4 assay components calculated from the CCTE_Deisenroth_DEVTOX-GLR_legacy assay that measures an increase in cell count. It is designed to make measurements of nuclei count, a form of cell viability, as detected with optical fluorescence microscopy by Perkin Elmer Harmony nuclei detection algorithm. The assay endpoints were analyzed with bidirectional fitting relative to 0.2% DMSO control in the DEVTOX-GLR assay.Data from the assay component CCTE_Deisenroth_DEVTOX-GLR_legacy_CellCount was analyzed into 1 assay endpoint. This assay endpoint, CCTE_Deisenroth_DEVTOX-GLR_legacy_CellCount, was analyzed with bidirectional fitting relative to DMSO as the negative control and baseline activity. Using nuclei counting, gain or loss-of-signal activity can be used to understand changes in cell viability. Furthermore, this assay endpoint can be referred to as a primary readout, because this assay has produced multiple assay endpoints where this one serves as a measure of cytotoxicity. […]
smiles,measurement,setting,value
N[C@@H](CCC(=O)O)C(=O)O,outcome,[1],inactive
same,outcome,[2],inactive
O=C1OC2(c3ccc(O)cc3Oc3cc(O)ccc32)c2ccccc21,outcome,IYD (gene 389434),inactive
same,AC50,[3],3.88 µM (active)
same,outcome,[4],inactive
same,AC50,SRD5A2 (gene 6716),10.3 µM (active)
N#CCCNCCC#N,outcome,[1],inactive
same,outcome,[5],inactive
CC/C(=C(\c1ccccc1)c1ccc(OCCN(C)C)cc1)c1ccccc1,AC50,IYD (gene 389434),55.8 µM (active) and 31.5 µM (active)
same,AC50,[3],67.4 µM (active)
same,AC50,[4],64 µM (active)
same,AC50,SRD5A2 (gene 6716),76.6 µM (active)
same,outcome,[5],inactive
O=C(O)C(F)(F)C(F)(F)C(F)(F)C(F)(F)C(F)(F)C(F)(F)C(F)(F)C(F)F,AC50,TTR (gene 7276),0.53 µM (active)
O=C(O)c1ccccc1O,outcome,[6],inactive
same,outcome,[7],inactive
O=C(O)C(F)(F)OC(F)(F)C(F)(F)OC(F)(F)C(F)(F)C(F)(F)C(F)(F)F,AC50,TTR (gene 7276),0.712 µM (active)
CNC(=C[N+](=O)[O-])NCCSCc1ccc(CN(C)C)o1,outcome,[5],inactive
O=C(c1ccc(OCCN2CCCCC2)cc1)c1c(-c2ccc(O)cc2)sc2cc(O)ccc12,AC50,[3],50 µM (active)
same,AC50,[4],50 µM (active)
same,AC50,SRD5A2 (gene 6716),19.1 µM (active)
O=S(=O)(O)C(F)(F)C(F)(F)OC(F)(F)C(F)(F)F,AC50,TTR (gene 7276),2.14 µM (active)
CCCCCCCCCCCCOCCOS(=O)(=O)O,AC50,IYD (gene 389434),76.7 µM (active)
same,AC50,[3],79 µM (active)
same,AC50,[4],78.4 µM (active)
same,AC50,SRD5A2 (gene 6716),79.1 µM (active)
c1ccc2scnc2c1,outcome,[1],inactive
same,outcome,[2],inactive
O=S(=O)(O)c1cc(S(=O)(=O)O)c2c(N=Nc3ccccc3)c(O)ccc2c1,outcome,[3],inactive
same,outcome,[4],inactive
same,AC50,SRD5A2 (gene 6716),10.9 µM (active)
CCCO[Si](OCCC)(OCCC)OCCC,outcome,[3],inactive
same,outcome,[4],inactive
same,outcome,SRD5A2 (gene 6716),inactive
